# Assay results published in ChEMBL document CHEMBL2218924, “A broad activity screen in support of a chemogenomic map for kinase signalling research and drug discovery” (Biochem J, 2013).
# Legend:
# [1] = biological target: T1, Serine/threonine-protein kinase TBK1 (Homo sapiens) (UniProt Q9UHD2); details: at 10 µM
# T1 sequence (whole entry): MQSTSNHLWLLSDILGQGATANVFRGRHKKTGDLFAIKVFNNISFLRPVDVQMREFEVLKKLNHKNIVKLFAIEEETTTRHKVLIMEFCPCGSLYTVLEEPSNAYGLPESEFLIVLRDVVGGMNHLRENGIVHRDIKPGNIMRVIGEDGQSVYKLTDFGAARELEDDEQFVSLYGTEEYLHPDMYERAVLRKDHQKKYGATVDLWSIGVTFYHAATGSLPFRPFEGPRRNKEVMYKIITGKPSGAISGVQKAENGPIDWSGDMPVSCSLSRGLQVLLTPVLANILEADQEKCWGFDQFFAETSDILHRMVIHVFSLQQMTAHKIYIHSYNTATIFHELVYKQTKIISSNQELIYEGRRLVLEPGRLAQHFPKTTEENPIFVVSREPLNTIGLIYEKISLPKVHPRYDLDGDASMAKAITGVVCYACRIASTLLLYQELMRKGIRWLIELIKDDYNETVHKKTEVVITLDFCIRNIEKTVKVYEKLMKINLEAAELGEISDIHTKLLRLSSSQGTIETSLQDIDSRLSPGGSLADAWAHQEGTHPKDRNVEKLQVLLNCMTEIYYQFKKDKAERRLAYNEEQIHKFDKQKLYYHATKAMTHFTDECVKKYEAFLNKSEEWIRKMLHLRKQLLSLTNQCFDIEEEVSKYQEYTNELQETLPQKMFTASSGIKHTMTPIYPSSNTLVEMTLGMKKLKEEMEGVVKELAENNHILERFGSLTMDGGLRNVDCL
# [2] = biological target: T2, TGF-beta receptor type-1 (Homo sapiens) (UniProt P36897); details: at 1 µM
# T2 sequence (whole entry): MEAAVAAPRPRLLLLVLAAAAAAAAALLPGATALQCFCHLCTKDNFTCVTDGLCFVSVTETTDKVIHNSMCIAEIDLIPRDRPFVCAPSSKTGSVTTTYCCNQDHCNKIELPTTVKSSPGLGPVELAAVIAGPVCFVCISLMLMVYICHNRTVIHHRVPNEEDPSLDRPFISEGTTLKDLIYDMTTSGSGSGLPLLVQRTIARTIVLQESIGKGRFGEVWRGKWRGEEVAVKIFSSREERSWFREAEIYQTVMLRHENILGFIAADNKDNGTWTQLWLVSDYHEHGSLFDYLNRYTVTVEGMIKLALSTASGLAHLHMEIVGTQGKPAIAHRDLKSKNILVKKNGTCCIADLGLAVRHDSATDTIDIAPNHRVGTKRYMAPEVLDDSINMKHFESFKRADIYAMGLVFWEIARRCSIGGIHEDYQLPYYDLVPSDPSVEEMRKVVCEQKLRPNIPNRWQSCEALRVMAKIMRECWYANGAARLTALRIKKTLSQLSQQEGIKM
# [3] = biological target: T2, TGF-beta receptor type-1 (Homo sapiens); details: at 10 µM
# [4] = biological target: Insulin-like growth factor 1 receptor (Homo sapiens) (UniProt P08069); details: at 1 µM
# [5] = biological target: Insulin-like growth factor 1 receptor (Homo sapiens) (UniProt P08069); details: at 10 µM
# [6] = biological target: T3, Inhibitor of nuclear factor kappa-B kinase subunit alpha (Homo sapiens) (UniProt O15111); details: at 1 µM
# T3 sequence (whole entry): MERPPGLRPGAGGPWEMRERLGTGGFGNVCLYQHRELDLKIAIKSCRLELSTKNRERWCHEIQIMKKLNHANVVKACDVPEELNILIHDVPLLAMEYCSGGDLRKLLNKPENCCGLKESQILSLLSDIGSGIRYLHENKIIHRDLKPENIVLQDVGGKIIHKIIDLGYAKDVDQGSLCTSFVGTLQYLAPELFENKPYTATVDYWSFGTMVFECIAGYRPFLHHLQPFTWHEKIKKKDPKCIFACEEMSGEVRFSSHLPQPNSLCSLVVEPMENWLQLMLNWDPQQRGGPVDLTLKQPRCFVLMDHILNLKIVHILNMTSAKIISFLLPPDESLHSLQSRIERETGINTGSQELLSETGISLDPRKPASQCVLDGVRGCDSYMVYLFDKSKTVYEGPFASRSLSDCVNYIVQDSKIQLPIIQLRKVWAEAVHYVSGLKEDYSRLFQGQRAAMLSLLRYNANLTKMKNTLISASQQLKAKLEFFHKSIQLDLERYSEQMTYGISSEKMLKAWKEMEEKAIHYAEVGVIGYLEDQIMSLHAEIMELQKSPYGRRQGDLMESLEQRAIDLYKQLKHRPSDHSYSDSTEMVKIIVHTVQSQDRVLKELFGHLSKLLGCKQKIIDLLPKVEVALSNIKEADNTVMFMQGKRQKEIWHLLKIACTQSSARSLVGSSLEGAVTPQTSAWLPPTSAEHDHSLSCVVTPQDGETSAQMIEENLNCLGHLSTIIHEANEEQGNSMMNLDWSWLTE
# [7] = biological target: T3, Inhibitor of nuclear factor kappa-B kinase subunit alpha (Homo sapiens); details: at 10 µM
# [8] = biological target: T4, Inhibitor of nuclear factor kappa-B kinase subunit beta (Homo sapiens) (UniProt O14920); details: at 1 µM
# T4 sequence (whole entry): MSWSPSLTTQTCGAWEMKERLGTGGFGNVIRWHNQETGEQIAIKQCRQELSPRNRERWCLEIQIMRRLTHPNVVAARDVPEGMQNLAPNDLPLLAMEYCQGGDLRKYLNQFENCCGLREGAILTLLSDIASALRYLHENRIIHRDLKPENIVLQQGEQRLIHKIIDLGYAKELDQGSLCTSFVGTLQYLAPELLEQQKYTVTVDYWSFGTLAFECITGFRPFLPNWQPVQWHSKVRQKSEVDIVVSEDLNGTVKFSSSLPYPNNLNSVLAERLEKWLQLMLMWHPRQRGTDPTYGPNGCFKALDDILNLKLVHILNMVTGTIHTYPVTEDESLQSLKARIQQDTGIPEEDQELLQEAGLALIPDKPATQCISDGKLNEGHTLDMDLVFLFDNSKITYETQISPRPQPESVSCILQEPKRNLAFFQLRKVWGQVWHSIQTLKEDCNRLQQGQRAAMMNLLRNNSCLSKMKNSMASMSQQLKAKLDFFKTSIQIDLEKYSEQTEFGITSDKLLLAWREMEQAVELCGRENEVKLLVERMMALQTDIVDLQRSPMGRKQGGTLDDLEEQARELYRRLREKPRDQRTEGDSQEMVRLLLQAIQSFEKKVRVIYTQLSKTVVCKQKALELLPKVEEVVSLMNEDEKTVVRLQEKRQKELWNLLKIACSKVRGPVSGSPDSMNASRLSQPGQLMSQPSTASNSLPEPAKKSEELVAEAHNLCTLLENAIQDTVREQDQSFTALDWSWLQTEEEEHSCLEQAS
# [9] = biological target: T4, Inhibitor of nuclear factor kappa-B kinase subunit beta (Homo sapiens); details: at 10 µM
# [10] = biological target: Insulin receptor (Homo sapiens) (UniProt P06213); details: at 1 µM
# Chain of Insulin receptor (Homo sapiens) (P06213 28-758 limits assumed): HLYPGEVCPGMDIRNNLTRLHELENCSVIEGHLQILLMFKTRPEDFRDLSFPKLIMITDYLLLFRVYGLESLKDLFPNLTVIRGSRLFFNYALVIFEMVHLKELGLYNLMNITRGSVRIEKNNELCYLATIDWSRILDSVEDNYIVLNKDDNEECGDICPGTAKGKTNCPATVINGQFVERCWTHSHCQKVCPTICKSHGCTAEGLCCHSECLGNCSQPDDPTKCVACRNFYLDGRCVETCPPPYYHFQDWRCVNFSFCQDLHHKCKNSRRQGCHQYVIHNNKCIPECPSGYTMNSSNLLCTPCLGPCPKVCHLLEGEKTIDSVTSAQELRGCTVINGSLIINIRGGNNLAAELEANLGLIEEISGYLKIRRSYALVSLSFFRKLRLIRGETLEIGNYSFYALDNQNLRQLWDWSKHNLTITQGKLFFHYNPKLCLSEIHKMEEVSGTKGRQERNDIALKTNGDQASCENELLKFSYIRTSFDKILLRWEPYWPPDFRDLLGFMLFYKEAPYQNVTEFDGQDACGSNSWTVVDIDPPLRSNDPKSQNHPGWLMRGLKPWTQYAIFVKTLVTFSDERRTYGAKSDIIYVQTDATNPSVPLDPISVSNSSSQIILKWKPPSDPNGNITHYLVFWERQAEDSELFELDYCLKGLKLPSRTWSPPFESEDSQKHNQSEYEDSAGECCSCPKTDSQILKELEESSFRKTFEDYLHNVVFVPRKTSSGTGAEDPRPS
# Chain of Insulin receptor (Homo sapiens) (P06213 763-1382 limits assumed): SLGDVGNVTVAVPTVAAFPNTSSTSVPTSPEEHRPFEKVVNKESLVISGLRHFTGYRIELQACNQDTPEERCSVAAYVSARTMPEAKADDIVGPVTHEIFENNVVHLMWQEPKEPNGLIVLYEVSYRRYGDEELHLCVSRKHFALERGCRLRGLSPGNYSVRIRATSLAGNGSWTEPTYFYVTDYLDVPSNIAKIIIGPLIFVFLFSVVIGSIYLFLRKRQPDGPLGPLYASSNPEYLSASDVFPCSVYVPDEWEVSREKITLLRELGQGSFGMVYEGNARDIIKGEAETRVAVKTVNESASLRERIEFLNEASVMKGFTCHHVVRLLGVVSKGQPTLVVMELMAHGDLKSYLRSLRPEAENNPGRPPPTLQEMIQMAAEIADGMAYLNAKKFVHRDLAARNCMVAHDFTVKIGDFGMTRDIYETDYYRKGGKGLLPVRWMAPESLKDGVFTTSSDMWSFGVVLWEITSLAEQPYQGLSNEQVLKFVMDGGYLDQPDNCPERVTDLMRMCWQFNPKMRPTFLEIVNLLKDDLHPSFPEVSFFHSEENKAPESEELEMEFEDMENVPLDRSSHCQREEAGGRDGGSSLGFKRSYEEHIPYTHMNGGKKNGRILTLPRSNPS
# Chain of Insulin-like growth factor 1 receptor (Homo sapiens) (P08069 31-736 limits assumed): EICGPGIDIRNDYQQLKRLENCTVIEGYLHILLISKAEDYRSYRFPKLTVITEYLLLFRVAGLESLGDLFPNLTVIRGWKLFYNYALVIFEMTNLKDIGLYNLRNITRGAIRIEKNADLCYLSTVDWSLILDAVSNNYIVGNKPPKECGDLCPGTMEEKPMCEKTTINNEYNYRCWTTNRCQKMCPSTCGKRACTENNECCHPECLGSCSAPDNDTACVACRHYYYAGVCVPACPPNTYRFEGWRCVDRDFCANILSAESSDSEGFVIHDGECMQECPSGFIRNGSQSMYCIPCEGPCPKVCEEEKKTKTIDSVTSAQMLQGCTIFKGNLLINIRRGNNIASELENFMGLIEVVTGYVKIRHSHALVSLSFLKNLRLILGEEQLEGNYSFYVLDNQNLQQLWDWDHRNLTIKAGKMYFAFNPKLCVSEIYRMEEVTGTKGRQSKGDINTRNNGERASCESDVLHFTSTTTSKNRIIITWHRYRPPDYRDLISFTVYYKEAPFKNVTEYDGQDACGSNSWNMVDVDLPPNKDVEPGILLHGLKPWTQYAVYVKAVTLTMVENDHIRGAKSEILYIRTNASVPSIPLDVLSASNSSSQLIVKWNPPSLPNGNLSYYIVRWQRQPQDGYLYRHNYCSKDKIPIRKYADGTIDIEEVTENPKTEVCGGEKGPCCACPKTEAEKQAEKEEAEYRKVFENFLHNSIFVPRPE
# Chain of Insulin-like growth factor 1 receptor (Homo sapiens) (P08069 741-1367 limits assumed): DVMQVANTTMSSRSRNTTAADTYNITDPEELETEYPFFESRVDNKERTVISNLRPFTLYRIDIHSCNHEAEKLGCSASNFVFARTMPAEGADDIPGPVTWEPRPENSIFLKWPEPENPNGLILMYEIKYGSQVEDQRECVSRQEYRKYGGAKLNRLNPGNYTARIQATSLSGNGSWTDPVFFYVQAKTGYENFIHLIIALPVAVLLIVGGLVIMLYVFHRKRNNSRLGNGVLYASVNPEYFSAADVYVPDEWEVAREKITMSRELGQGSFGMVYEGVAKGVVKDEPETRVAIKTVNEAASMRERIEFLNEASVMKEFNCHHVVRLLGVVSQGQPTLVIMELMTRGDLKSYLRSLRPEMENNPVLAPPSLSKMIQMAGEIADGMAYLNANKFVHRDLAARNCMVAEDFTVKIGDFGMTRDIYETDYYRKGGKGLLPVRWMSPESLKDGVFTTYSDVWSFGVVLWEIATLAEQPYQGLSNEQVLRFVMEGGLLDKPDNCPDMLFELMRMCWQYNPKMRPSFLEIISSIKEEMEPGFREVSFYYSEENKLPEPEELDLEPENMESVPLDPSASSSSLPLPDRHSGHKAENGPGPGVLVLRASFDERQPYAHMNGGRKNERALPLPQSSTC
smiles,measurement,setting,value
COc1cc2ncnc(Nc3ccc(Oc4ccccc4)cc3)c2cc1OC,residual activity,[1],57%
same,residual activity,[2],99%
same,residual activity,[3],98%
same,residual activity,[4],110%
same,residual activity,[5],89%
same,residual activity,[6],117%
same,residual activity,[7],101%
same,residual activity,[8],103%
same,residual activity,[9],122%
same,residual activity,[10],110%
